PubChem BioAssay AID1159580 (chemical genetic matrix, 2015)
In all, about 5,500 compounds went through this assay and about 2,000 (36%) were called active. About 18% were inconclusive and are not listed. Rule as the data show it: active = normalized growth mostly below about 0.91 (no sharp cut-off); inconclusive = no clear call, values can overlap the other calls; inactive = mostly above about 0.92. The list shows a part of the results.

Experiment: chemical genetic growth profiling, strain panel (AID 1159580);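 also: tested at 20 µM; growth read once vehicle control cultures reached saturation at 30 °C; 1 = growth at the plate median or of vehicle wells; lower values mean less growth of the strain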
Details: growth OD

Measured: normalized growth

ClC1=C(Cl)C2(Cl)C3C4C=CC(C4)C3C1(Cl)C2(Cl)Cl (configuration not stated)
inactive: S. cerevisiae deletion strains, locus YJR075W, strain HOC1, stronger effect = lower value 1.01 | S. cerevisiae deletion strains, locus YKL009W, strain mrt4, stronger effect = lower value 0.953 | S. cerevisiae deletion strains, locus YKL068W, stronger effect = lower value 0.996 | S. cerevisiae deletion strains, locus YKL085W, strain MDH1 (second series), stronger effect = lower value 0.996 | S. cerevisiae deletion strains, locus YKL085W, strain MDH1, stronger effect = lower value 0.996 | S. cerevisiae deletion strains, locus YKL160W, strain elf1, stronger effect = lower value 0.998 | S. cerevisiae deletion strains, locus YKL190W, strain CNB1, stronger effect = lower value 1 | S. cerevisiae deletion strains, locus YKR001C, strain vps1, stronger effect = lower value 0.998 | S. cerevisiae deletion strains, locus YKR026C, strain gcn3, stronger effect = lower value 0.997 | S. cerevisiae deletion strains, locus YKR091W, strain srl3, stronger effect = lower value 0.996 | S. cerevisiae deletion strains, locus YLL001W, strain dnm1, stronger effect = lower value 0.998 | S. cerevisiae deletion strains, locus YLL026W, stronger effect = lower value 1 | S. cerevisiae deletion strains, locus YLL041C, strain sdh2, stronger effect = lower value 0.994 | S. cerevisiae deletion strains, locus YLR027C, strain aat2, stronger effect = lower value 1.01 | S. cerevisiae deletion strains, locus YLR039C, strain RIC1, stronger effect = lower value 0.942 | S. cerevisiae deletion strains, locus YLR058C, strain SHM2, stronger effect = lower value 0.991 | S. cerevisiae deletion strains, locus YLR102C, strain apc9, stronger effect = lower value 1 | S. cerevisiae deletion strains, locus YLR113W, strain HOG1, stronger effect = lower value 0.892 | S. cerevisiae deletion strains, locus YLR221C, strain rsa3, stronger effect = lower value 0.985 | S. cerevisiae deletion strains, locus YLR258W, strain gsy2, stronger effect = lower value 0.997 | S. cerevisiae deletion strains, locus YLR262C, strain YPT6 (second series), stronger effect = lower value 0.94 | S. cerevisiae deletion strains, locus YLR262C, strain YPT6, stronger effect = lower value 0.859 | S. cerevisiae deletion strains, locus YLR268W, strain sec22, stronger effect = lower value 0.98 | S. cerevisiae deletion strains, locus YLR320W, strain mms22, stronger effect = lower value 0.994 | S. cerevisiae deletion strains, locus YLR330W, strain CHS5, stronger effect = lower value 1 | S. cerevisiae deletion strains, locus YLR342W, strain FKS1 (second series), stronger effect = lower value 0.916 | S. cerevisiae deletion strains, locus YLR342W, strain FKS1, stronger effect = lower value 0.995 | S. cerevisiae deletion strains, locus YLR357W, strain rsc2, stronger effect = lower value 1.02 | S. cerevisiae deletion strains, locus YLR370C, strain arc18, stronger effect = lower value 0.997 | S. cerevisiae deletion strains, locus YLR371W, strain rom2, stronger effect = lower value 0.981 | S. cerevisiae deletion strains, locus YLR384C, strain iki3, stronger effect = lower value 0.988 | S. cerevisiae deletion strains, locus YLR418C, strain cdc73, stronger effect = lower value 0.894 | S. cerevisiae deletion strains, locus YML016C, strain PPZ1, stronger effect = lower value 0.998 | S. cerevisiae deletion strains, locus YML032C, strain rad52, stronger effect = lower value 0.976 | S. cerevisiae deletion strains, locus YML120C, strain ndi1, stronger effect = lower value 1 | S. cerevisiae deletion strains, locus YML124C, strain tub3, stronger effect = lower value 0.984 | S. cerevisiae deletion strains, locus YMR058W, strain fet3, stronger effect = lower value 0.999 | S. cerevisiae deletion strains, locus YMR078C, strain ctf18, stronger effect = lower value 0.979 | S. cerevisiae deletion strains, locus YMR125W, strain sto1, stronger effect = lower value 1 | S. cerevisiae deletion strains, locus YMR129W, stronger effect = lower value 0.998 | S. cerevisiae deletion strains, locus YMR205C, strain PFK2, stronger effect = lower value 0.99 | S. cerevisiae deletion strains, locus YMR223W, strain ubp8, stronger effect = lower value 0.949 | S. cerevisiae deletion strains, locus YMR231W, strain pep5, stronger effect = lower value 0.982 | S. cerevisiae deletion strains, locus YMR263W, strain SAP30, stronger effect = lower value 0.999 | S. cerevisiae deletion strains, locus YMR307W, strain GAS1, stronger effect = lower value 1.07 | S. cerevisiae deletion strains, locus YNL067W, strain RPL9B, stronger effect = lower value 1 | S. cerevisiae deletion strains, locus YNL071W, strain lat1, stronger effect = lower value 1.01 | S. cerevisiae deletion strains, locus YNL128W, strain TEP1, stronger effect = lower value 0.992 | S. cerevisiae deletion strains, locus YNL153C, strain GIM3, stronger effect = lower value 1.01 | S. cerevisiae deletion strains, locus YNL183C, strain NPR1, stronger effect = lower value 0.951 | S. cerevisiae deletion strains, locus YNL209W, strain ssb2, stronger effect = lower value 0.997 | S. cerevisiae deletion strains, locus YNL233W, strain BNI4, stronger effect = lower value 0.986 | S. cerevisiae deletion strains, locus YNL248C, strain rpa49, stronger effect = lower value 1.01 | S. cerevisiae deletion strains, locus YNL250W, strain rad50, stronger effect = lower value 0.99 | S. cerevisiae deletion strains, locus YNL271C, strain bni1, stronger effect = lower value 0.99 | S. cerevisiae deletion strains, locus YNL298W, strain CLA4, stronger effect = lower value 0.981 | S. cerevisiae deletion strains, locus YNL322C, strain KRE1 (second series), stronger effect = lower value 0.97 | S. cerevisiae deletion strains, locus YNL322C, strain KRE1, stronger effect = lower value 1 | S. cerevisiae deletion strains, locus YNR049C, strain mso1, stronger effect = lower value 0.995 | S. cerevisiae deletion strains, locus YNR052C, strain pop2, stronger effect = lower value 0.979 | S. cerevisiae deletion strains, locus YOL006C, strain TOP1, stronger effect = lower value 0.969 | S. cerevisiae deletion strains, locus YOL012C, strain htz1 1.09 | S. cerevisiae deletion strains, locus YOL147C, strain pex11, stronger effect = lower value 0.996 | S. cerevisiae deletion strains, locus YOR001W, strain rrp6, stronger effect = lower value 0.993 | S. cerevisiae deletion strains, locus YOR061W, strain CKA2, stronger effect = lower value 1 | S. cerevisiae deletion strains, locus YOR069W, strain VPS5, stronger effect = lower value 0.996 | S. cerevisiae deletion strains, locus YOR070C, strain gyp1, stronger effect = lower value 0.982 | S. cerevisiae deletion strains, locus YOR080W, strain dia2, stronger effect = lower value 0.989 | S. cerevisiae deletion strains, locus YOR083W, strain WHI5, stronger effect = lower value 0.991 | S. cerevisiae deletion strains, locus YOR106W, strain vam3, stronger effect = lower value 0.97 | S. cerevisiae deletion strains, locus YOR136W, strain idh2, stronger effect = lower value 0.98 | S. cerevisiae deletion strains, locus YOR144C, strain elg1, stronger effect = lower value 0.991 | S. cerevisiae deletion strains, locus YOR184W, strain ser1, stronger effect = lower value 0.911 | S. cerevisiae deletion strains, locus YOR231W, strain MKK1, stronger effect = lower value 1.04 | S. cerevisiae deletion strains, locus YOR265W, strain rbl2, stronger effect = lower value 0.991 | S. cerevisiae deletion strains, locus YOR270C, strain vph1, stronger effect = lower value 0.967 | S. cerevisiae deletion strains, locus YOR290C, strain snf2, stronger effect = lower value 0.991 | S. cerevisiae deletion strains, locus YOR316C, strain cot1, stronger effect = lower value 1 | S. cerevisiae deletion strains, locus YPL051W, strain arl3, stronger effect = lower value 1.01 | S. cerevisiae deletion strains, locus YPL055C, strain LGE1, stronger effect = lower value 0.99 | S. cerevisiae deletion strains, locus YPL078C, strain atp4, stronger effect = lower value 1 | S. cerevisiae deletion strains, locus YPL106C, strain sse1, stronger effect = lower value 1 | S. cerevisiae deletion strains, locus YPL240C, strain hsp82, stronger effect = lower value 1 | S. cerevisiae deletion strains, locus YPL241C, strain CIN2, stronger effect = lower value 1.01 | S. cerevisiae deletion strains, locus YPL256C, strain CLN2, stronger effect = lower value 1.04 | S. cerevisiae deletion strains, locus YPR119W, strain clb2, stronger effect = lower value 0.987 | S. cerevisiae deletion strains, locus YPR141C, strain kar3, stronger effect = lower value 0.982 | S. cerevisiae deletion strains, locus YPR163C, strain tif3, stronger effect = lower value 0.981 | S. cerevisiae deletion strains, locus YPR167C, strain met16, stronger effect = lower value 0.977 | S. cerevisiae deletion strains, strain wtn01, stronger effect = lower value 0.983 | S. cerevisiae strains, strain wild type, stronger effect = lower value 1.01
active: S. cerevisiae deletion strains, locus YNL307C, strain MCK1, stronger effect = lower value 0.48
